# Compound activity from PubChem BioAssay.
# Not all results are given here.
# aSyn 5UTR act – Activators via SNCA 5'UTR binding, MLPCN; 300,000 compounds, 7.1% hits; activity score, % (tested at 7.5 µM), hits read low; alpha-synuclein 5'UTR reporter, activators screen; AID 1814, 2009; in the data active means activity score below about -60%
# An asterisk follows results filed as active.
SMILES,aSyn 5UTR act
Cc1sc(NC(=O)c2oc3ccccc3c2C)c(C#N)c1C,-107*
CC(C)c1ccc(NC(=O)c2snc3ccc(Cl)cc23)cc1,-369*
C[C@]12CCC(=O)C=C1CC[C@@H]1[C@@H]2[C@@H](O)C[C@]2(C=O)[C@@H](C(=O)CO)CC[C@@H]12,-78*
CC(C)CC(=O)NC(=S)Nc1ccc(Cl)cn1,-68*
CC(=C/c1ccccc1)/C=C1/SC(N2CCOCC2)=NC1=O,-102*
Cc1ccc(NC(=O)Nc2ccc(Cl)cn2)cc1,-147*
COc1ccc(-c2cc3nc(C)cc(C)n3n2)cc1,-183*
O=C(Nc1nnc(/C=C/c2ccccc2)s1)c1ccco1,-83*
CC(Sc1ccccn1)C(=O)Nc1ccccc1 (stereo not drawn),-208*
CC(=O)c1ccc(NC(=O)c2cc3nc4c(c(C(F)(F)F)n3n2)CCCC4)cc1,-75*
CS(=O)(=O)N1N=C(c2ccc3nccnc3c2)CC1c1ccccc1 (stereo not drawn),-79*
Cc1cccc(NC(=O)C(=O)NCc2ccccn2)c1,-70*
O=C(Nc1cccc(F)c1)c1ccc(Br)o1,-66*
Cc1cccc(-c2cccc(NC(=O)C3CCCN(C(=O)c4csc(C)n4)C3)c2)c1 (stereo not drawn),-70*
COc1cc(CNc2ncn[nH]2)ccc1OCc1cccc(C)c1,-95*
COc1ccccc1NC(=O)COc1ccccc1,-91*
NS(=O)(=O)c1ccc(C(=O)Nc2ccc(-c3nc4cccnc4s3)cc2)cc1,-121*
O=C(Nc1ccc2nc(-c3ccccn3)[nH]c2c1)C1CCCCC1,-144*
Nc1ccccc1-c1nc2ccccc2s1,-240*
Cc1ccc(NC(=O)C2CC3CCC2C3)c(Br)c1 (stereo not drawn),-110*
COC(=O)c1ccc(C)c(NS(=O)(=O)c2ccc3c(c2)OCCO3)c1,94
O=C(Nc1cc(Cl)ccc1Cl)c1noc2c1CCCC2,-67*
COc1ccc(NC(=O)c2nc3nccc(C)n3n2)cn1,-72*
COCC(C)N=C1NN=C(c2cc(C)n(Cc3ccccc3Cl)c2C)CS1 (stereo not drawn),-141*
CN(C)/C=C(\C#N)C(=O)Nc1ccc(F)c(Cl)c1,-143*
SMILES,aSyn 5UTR act
ClC1=C(Cl)C(Cl)=C(Cl)C1=C/C=C/c1ccccc1,113
Cn1ccc(C(=O)Oc2ccc(C(=O)Nc3ccc(F)cc3F)cc2)n1,-122*
C/C(=N/Nc1ccc([N+](=O)[O-])cc1)c1ccc(C)cc1C,-89*
Cc1cc(C)nc(SCc2csc(-c3ccccc3)n2)n1,-91*
COc1ccc(NC(=O)c2oc3ccccc3c2NC(=O)C2CCCO2)cc1OC (stereo not drawn),-116*
Cc1ccc(C(=O)/C=C2/NC(=O)CS2)cc1,-103*
CNc1nc(N/N=C/c2cc3c(cc2[N+](=O)[O-])OCO3)nc(Nc2ccccc2)n1,74
O=C(CSc1nnc(-c2ccc(C(F)(F)F)cn2)o1)Nc1cccc(Cl)c1,-192*
Nc1ccc2nc(N3CCOCC3)sc2c1,-69*
CN(C)CCNc1nc2sc3c(c2c(=O)n1CCc1ccccc1)CCCCC3,-87*
O=C(O)c1ccc(/C=C/c2ccc3cccc(O)c3n2)cc1,-188*
CN(C)c1nc2ccc(OCCN3CCCCC3)cc2s1,-71*
CC(C)OC(=O)c1ccc(NC(=O)c2ccccc2)cc1,-78*
O=C(N/N=C/c1ccc(Cl)cc1)c1sccc1OCc1ccc(F)cc1,73
Cc1ccc(-c2noc(C3CCCN(C(=O)c4ccccc4Br)C3)n2)o1 (stereo not drawn),-92*
Clc1cccc(/C=N/Nc2ncnc3ccccc23)c1,-198*
N#Cc1ccccc1CSc1nnc(-c2ccncc2)o1,-114*
CCOc1cc(CNc2ccc3c(c2)CCC3)ccc1O,-119*
Cc1ccccc1CSCC(=O)Nc1ccccc1F,-79*
C#CCn1c(=NC(=O)c2ccc(Cl)s2)sc2cccc(OC)c21,-79*
CCOC(=O)c1oc2ccccc2c1NC(=O)COc1ccc(F)cc1,61
O=C(/C=C/c1ccc2c(c1)OCO2)c1ccc(F)cc1,-90*
Nc1ccc2nc(NC(=O)C3CCCCC3)sc2c1,-124*
O=C(NC1CCCCC1)C(c1cccnc1)N(C(=O)CCl)c1ccc(F)cc1 (stereo not drawn),-94*
Cc1[nH]c2ccccc2c1C(=O)CSC(=S)N(C)C,-76*
SMILES,aSyn 5UTR act
Nc1c(C(=O)NCc2ccco2)nnn1-c1ccccc1,-125*
Cc1ccc2nc(-c3ccc(NC(=S)NC(=O)CC(C)C)cc3)sc2c1,-178*
c1cnc2nc(-c3ccc4c(c3)OCO4)cn2c1,-93*
O=C(c1ccco1)N1CCN(Cc2c(Cl)cccc2Cl)CC1,-85*
COc1ccc2[nH]c(C(=O)Nc3ccc4c(c3)OCO4)cc2c1,-134*
Cc1cn(-c2cc(C(=O)Nc3ccc(C)c(NC(=O)C(=O)c4c[nH]c5ccccc45)c3)cc(C(F)(F)F)c2)cn1,66
Cc1cc(NCCN2CCOCC2)n2ncc(-c3ccccc3)c2n1,-62*
CC(=O)c1cccc(NC(=O)c2ccc3c(c2)OCO3)c1,-128*
CC(=O)Nc1ccc(-c2nnc(SCC(=O)c3ccc4c(c3)Cc3ccccc3-4)n2C)cc1,-62*
Fc1cccc(Cl)c1Cc1noc(/C=C/c2ccccc2)n1,-209*
COc1ccc(C(=O)OCCc2ccc(O)cc2)cc1,-179*
COc1cc(OC)cc(C(=O)Nc2ccc3nc4n(c(=O)c3c2)CCCCC4)c1,-115*
CCOC(=O)c1ccc(NC(=O)C23CCC(C)(C(=O)O2)C3(C)C)cc1 (stereo not drawn),-106*
O=C(/C=C/c1ccco1)Nc1ccc2nn(-c3ccccc3)nc2c1,-209*
COc1ccc2nc(NC(=O)c3ccc(F)cc3)sc2c1,-156*
O=[N+]([O-])c1cc(/C=N\Nc2ccccn2)ccc1Cl,-91*
COc1ccc(C(=O)Nc2ccc(C3CC3(Cl)Cl)cc2)cc1 (stereo not drawn),-95*
Cc1ccc(O)c(NC(=O)c2noc3c2CCCCC3)c1,-184*
CSc1nsc(SCC(=O)Nc2ccc3c(c2)OCCO3)n1,-136*
COC(=O)CCn1nnc(-c2ccc(C(C)C)cc2)n1,119
COc1ccc2c(c1)CCc1c(C(=O)NCc3ccco3)noc1-2,-120*
COC(=O)c1ccc(S(=O)(=O)N2CCc3ccccc32)cc1,-96*
CC(C)C1N=C(c2ccc3c(c2)OCO3)CC(c2ccccc2O)N1 (stereo not drawn),-300*
O=C(NCCC1CCCCN1S(=O)(=O)c1cccs1)C(=O)Nc1ccc(F)cc1 (stereo not drawn),-87*
O=[N+]([O-])/C=C\c1ccc(N2CCCC2)c(F)c1,-142*
SMILES,aSyn 5UTR act
O=C(CC(Nc1ccc(F)cc1)c1ccccc1)c1ccccc1 (stereo not drawn),-89*
c1ccc(CCc2nc3ccccc3[nH]2)cc1,-120*
Cc1ccc(CONC(=O)c2ccccc2)cc1,-101*
Cc1c(NS(C)(=O)=O)cccc1-c1nc2cccnc2s1,-64*
CCN(CC)S(=O)(=O)c1ccc2c(c1)nc(-c1ccccn1)n2C,-73*
COc1cc(OC)cc(C(=O)Nc2cccc(-c3ccc(N4CCOCC4)nn3)c2)c1,-85*
CCOC(=O)c1ccc(NC(=O)COc2ccc(CNC3CCCCC3)cc2OC)cc1,-63*
CCc1ccc(CNc2ccc3c(c2)ncn3C)cc1,-156*
c1ccc(-n2ncc3c(NC4CCCCCC4)ncnc32)cc1,-97*
N/C(=N\OC(=O)COc1ccccc1)c1cccnc1,-113*
Cc1cc(=O)[nH]c(SCCOc2ccc3c(c2)CCC3)n1,-107*
Cc1ccc(Nc2cc(C)c3c(O)cccc3n2)cc1C,-118*
N#Cc1ccc(N2Cc3ccccc3C2=NC(=O)c2cccnc2Cl)cc1,-106*
Oc1ccc(-c2[nH]ncc2-c2ccc(Cl)cc2)c(O)c1,-62*
c1ccc2cc(Sc3ncnc4c3oc3ccccc34)ccc2c1,-71*
Nc1cccc(-c2nc3ccc(C(=O)c4ccccc4)cc3[nH]2)c1,-276*
Cc1cc(C2=NNC(=Nc3ccccc3)SC2)c(C)n1C,-80*
COC(=O)c1cn(C(=O)/C=C/c2ccc(OC)c(OC)c2)c2ccccc12,-78*
